# The full data set covers some 7,900 targets. This sample favours those with a hit. About 0.6% of all pairs of compound and target were hits. Values without a mark were called inactive.
# Assays:
# Assay in all cases: log2 fold change, soluble protein after heating vs DMSO (PISA); higher = thermal stabilisation; K562 cells, 10 uM, 30 min; active = over 0.2 and 3.5 SD of the protein, either way, in both replicates (recomputed)
# IRAK-1-4 Inhibitor I = compound: C1COCCN1CCN2C3=CC=CC=C3N=C2NC(=O)C4=CC(=CC=C4)[N+](=O)[O-] [IRAK-1-4 Inhibitor I]
# In short: (§1)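 Soluble protein was quantified by TMTpro 16plex LC-MS/MS after channel sums were equalised. It was obtained as the supernatant after 21,000xg for 90 min from pooled aliquots of K562 cells (2×10^6 cells/mL, 10 μM compound, 30 min) heated for 3 min across 48°C-58°C and extracted in PBS with 0.5% NP-40 at 4°C. Thermal stability values are relative to control samples and come from duplicates. They are given as log2 fold changes.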
# ibrutinib = compound: C=CC(=O)N1CCC[C@@H](n2nc(-c3ccc(Oc4ccccc4)cc3)c3c(N)ncnc32)C1 [ibrutinib]
# In short: as §1
# [1] = compound: CC(=O)c1cnc2ccc(-c3cc(Cl)c(O)c(Cl)c3)nc2c1N[C@H]1CC[C@H](CN(C)C)CC1
# In short: as §1
# ralimetinib = compound: CC(C)(C)Cn1c(N)nc2ccc(-c3[nH]c(C(C)(C)C)nc3-c3ccc(F)cc3)nc21 [ralimetinib]
# In short: as §1
# [2] = compound: CC(C)(O)CC(=O)NCCn1ccc2ncnc(Nc3ccc(Oc4cccc(C(F)(F)F)c4)c(Cl)c3)c21
# In short: as §1
# [3] = compound: CC(C)C1=C2N=C(C=C(N2N=C1)NCC3=CC=CC=C3)NCCCCCCN
# In short: as §1
# [4] = compound: CC(C)C[C@@H](C=O)NC(=O)[C@H](CC(C)C)NC(=O)[C@H](CC(C)C)NC(=O)OCc1ccccc1
# In short: as §1
# pinometostat = compound: CC(C)N(C[C@H]1O[C@@H](n2cnc3c(N)ncnc32)[C@H](O)[C@@H]1O)[C@H]1C[C@@H](CCc2nc3cc(C(C)(C)C)ccc3[nH]2)C1 [pinometostat]
# In short: as §1
# [5] = compound: CC1=C(C(CC(=O)N1)C2=CC=C(C=C2)C(F)(F)F)C(=O)NC3=C(C=C4C(=C3)C=NN4)F
# In short: as §1
# [6] = compound: CC1=C(C2=C(C=C1)C(=O)C3=CC=CC=C3N2CCCN)C
# In short: as §1
# [7] = compound: CC1=C(C=C(C=C1)NC(=O)C2=CC(=CC=C2)C(C)(C)C#N)NC3=CC4=C(C=C3)N=CN(C4=O)C
# In short: as §1
# [8] = compound: CC1=C(C=C(C=C1)NC(=O)C2=CC(=CC=C2)N(C)C)NC(=O)C3=CC=C(C=C3)O
# In short: as §1
# [9] = compound: CC1=CC=C(C=C1)SC2=C3C=C(SC3=CN=C2)C(=O)N
# In short: as §1
# [10] = compound: CC1=NC(=CC=C1)C2=C(N=C(N2)C(C)(C)C)C3=CC4=NC=CN=C4C=C3
# In short: as §1
# Nexturastat A = compound: CCCCN(Cc1ccc(C(=O)NO)cc1)C(=O)Nc1ccccc1 [Nexturastat A]
# In short: as §1
# vemurafenib = compound: CCCS(=O)(=O)Nc1ccc(F)c(C(=O)c2c[nH]c3ncc(-c4ccc(Cl)cc4)cc23)c1F [vemurafenib]
# In short: as §1
# [11] = compound: CCCS(=O)(=O)Nc1ccc(F)c(C(=O)c2c[nH]c3ncc(Cl)cc23)c1F
# In short: as §1
# [12] = compound: CCCc1cc(C)[nH]c(=O)c1CNC(=O)c1cc(-c2ccnc(N3CCN(C)CC3)c2)cc2c1cnn2C(C)C
# In short: as §1
# givinostat = compound: CCN(CC)Cc1ccc2cc(COC(=O)Nc3ccc(C(=O)NO)cc3)ccc2c1 [givinostat]
# In short: as §1
# barasertib = compound: CCN(CCCOc1ccc2c(Nc3cc(CC(=O)Nc4cccc(F)c4)[nH]n3)ncnc2c1)CCOP(=O)(O)O [barasertib]
# In short: as §1
# Sequence of UniProt Q9NZT2 (Q9NZT2 whole entry, looked up): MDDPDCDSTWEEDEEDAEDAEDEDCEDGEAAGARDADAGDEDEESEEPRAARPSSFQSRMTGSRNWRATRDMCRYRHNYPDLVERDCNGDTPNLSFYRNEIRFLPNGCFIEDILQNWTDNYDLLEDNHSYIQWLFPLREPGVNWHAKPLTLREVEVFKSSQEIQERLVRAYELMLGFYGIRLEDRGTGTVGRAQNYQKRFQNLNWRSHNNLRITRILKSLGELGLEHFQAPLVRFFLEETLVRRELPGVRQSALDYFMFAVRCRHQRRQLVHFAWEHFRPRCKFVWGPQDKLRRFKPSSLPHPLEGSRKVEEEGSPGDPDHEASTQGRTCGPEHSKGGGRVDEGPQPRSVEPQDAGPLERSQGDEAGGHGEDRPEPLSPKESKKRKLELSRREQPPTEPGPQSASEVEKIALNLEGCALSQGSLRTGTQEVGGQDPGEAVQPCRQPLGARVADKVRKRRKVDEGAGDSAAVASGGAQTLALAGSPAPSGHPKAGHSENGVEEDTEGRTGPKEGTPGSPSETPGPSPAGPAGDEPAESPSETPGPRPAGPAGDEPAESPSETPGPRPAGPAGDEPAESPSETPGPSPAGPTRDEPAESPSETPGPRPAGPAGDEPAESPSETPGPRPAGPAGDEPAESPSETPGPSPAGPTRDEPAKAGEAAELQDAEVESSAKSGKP
# Sequence of UniProt O00483 (O00483 whole entry, looked up): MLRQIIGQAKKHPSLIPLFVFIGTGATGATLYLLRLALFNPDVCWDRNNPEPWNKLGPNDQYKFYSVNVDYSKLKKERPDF
# Sequence of UniProt P03905 (P03905 whole entry, looked up): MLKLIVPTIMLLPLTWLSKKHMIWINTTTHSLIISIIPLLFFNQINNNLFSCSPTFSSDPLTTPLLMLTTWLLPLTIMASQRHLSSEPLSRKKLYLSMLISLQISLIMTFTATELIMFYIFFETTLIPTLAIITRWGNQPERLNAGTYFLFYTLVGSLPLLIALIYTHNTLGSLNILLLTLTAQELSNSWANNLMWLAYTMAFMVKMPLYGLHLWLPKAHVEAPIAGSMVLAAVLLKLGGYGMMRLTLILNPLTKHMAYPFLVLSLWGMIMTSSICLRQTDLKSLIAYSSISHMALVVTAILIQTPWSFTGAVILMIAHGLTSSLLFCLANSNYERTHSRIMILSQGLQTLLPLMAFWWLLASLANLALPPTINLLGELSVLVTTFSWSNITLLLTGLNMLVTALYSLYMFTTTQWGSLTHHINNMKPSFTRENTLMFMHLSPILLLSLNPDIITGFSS
# Sequence of UniProt P56556 (P56556 whole entry, looked up): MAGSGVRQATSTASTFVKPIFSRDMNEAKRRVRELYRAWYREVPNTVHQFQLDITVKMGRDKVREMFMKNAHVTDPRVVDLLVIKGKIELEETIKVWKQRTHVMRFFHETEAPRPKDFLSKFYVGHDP
# Sequence of UniProt P57740 (P57740 whole entry, looked up): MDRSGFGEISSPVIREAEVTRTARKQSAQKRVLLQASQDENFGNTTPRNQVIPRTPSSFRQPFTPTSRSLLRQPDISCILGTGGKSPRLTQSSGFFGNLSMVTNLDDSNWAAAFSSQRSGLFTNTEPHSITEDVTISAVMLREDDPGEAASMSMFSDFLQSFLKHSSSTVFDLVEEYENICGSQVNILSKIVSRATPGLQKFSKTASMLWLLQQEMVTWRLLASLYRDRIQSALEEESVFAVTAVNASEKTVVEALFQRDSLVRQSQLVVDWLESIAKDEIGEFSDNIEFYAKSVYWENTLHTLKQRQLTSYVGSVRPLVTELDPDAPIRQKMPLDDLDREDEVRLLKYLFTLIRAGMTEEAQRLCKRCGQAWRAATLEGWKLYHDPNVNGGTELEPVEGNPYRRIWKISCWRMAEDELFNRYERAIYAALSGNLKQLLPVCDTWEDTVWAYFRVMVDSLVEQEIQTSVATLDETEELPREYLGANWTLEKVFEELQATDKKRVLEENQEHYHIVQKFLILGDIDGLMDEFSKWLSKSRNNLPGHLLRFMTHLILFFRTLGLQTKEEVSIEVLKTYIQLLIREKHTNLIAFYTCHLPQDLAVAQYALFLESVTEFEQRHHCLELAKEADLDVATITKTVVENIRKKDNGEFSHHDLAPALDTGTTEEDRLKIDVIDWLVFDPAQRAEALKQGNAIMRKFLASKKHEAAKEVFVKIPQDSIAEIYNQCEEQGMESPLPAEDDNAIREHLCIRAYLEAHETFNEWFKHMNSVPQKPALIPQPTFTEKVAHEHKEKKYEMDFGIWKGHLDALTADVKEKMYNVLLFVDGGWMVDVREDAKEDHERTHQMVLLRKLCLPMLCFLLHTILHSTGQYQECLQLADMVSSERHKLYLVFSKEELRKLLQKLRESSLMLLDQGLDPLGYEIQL
# Sequence of UniProt Q9BW27 (Q9BW27 whole entry, looked up): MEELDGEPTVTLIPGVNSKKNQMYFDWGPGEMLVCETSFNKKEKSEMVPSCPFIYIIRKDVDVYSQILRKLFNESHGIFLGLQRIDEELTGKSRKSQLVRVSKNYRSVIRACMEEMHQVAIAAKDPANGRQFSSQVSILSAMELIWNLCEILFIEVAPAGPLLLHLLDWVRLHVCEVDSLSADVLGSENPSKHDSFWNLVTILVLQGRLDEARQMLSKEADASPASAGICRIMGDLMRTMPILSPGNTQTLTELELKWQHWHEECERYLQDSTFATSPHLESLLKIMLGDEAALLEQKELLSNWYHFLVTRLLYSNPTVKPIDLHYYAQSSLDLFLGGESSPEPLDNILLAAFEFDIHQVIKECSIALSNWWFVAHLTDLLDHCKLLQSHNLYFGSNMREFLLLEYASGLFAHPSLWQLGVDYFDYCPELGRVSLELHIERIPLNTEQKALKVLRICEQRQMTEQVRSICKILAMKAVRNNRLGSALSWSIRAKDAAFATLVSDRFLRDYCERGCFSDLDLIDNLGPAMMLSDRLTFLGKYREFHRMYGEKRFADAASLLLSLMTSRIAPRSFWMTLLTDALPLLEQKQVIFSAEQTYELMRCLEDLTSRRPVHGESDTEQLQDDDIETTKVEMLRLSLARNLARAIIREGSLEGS
# Sequence of UniProt Q96RE7 (Q96RE7 whole entry, looked up): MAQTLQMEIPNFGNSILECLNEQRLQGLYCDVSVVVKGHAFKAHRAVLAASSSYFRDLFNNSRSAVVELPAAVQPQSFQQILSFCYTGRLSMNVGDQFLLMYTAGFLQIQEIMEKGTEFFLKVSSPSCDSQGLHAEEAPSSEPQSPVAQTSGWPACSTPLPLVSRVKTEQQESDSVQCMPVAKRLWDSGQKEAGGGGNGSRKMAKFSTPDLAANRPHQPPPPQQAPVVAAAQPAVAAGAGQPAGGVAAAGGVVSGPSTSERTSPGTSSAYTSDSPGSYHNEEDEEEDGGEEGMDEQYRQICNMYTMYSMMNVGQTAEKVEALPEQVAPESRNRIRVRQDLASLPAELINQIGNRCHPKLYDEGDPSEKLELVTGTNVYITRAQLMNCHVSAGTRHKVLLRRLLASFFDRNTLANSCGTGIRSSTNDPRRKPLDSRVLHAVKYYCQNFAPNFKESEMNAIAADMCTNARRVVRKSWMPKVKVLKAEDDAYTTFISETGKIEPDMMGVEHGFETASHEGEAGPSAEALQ
# Sequence of UniProt Q00013 (Q00013 whole entry, looked up): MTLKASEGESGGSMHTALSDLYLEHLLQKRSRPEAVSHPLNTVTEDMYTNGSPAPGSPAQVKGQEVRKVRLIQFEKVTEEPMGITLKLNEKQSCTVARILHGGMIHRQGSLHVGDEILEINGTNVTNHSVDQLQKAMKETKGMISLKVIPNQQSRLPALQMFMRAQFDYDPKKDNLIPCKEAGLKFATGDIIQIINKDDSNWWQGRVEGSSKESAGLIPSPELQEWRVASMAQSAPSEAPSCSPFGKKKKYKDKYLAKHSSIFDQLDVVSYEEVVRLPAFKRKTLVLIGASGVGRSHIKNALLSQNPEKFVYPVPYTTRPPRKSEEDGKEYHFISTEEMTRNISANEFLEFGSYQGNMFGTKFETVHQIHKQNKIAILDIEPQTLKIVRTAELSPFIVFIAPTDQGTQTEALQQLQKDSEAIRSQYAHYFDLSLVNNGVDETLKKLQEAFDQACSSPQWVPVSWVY
# Sequence of UniProt Q99747 (Q99747 whole entry, looked up): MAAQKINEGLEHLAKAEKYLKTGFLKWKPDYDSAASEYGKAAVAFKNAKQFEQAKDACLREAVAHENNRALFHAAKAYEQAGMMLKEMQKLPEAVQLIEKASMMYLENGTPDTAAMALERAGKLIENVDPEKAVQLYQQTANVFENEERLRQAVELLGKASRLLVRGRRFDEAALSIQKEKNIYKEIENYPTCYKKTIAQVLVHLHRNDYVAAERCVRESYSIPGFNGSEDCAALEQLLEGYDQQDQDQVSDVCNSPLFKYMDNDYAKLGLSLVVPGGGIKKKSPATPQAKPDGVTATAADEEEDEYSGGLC
# Sequence of UniProt O00217 (O00217 whole entry, looked up): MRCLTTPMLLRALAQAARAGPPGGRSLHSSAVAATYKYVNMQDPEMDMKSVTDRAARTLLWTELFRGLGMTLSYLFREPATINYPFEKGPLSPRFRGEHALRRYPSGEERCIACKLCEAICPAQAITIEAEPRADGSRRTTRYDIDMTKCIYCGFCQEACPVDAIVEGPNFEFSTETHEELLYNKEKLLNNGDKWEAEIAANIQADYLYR
# Sequence of UniProt Q9NXX6 (Q9NXX6 whole entry, looked up): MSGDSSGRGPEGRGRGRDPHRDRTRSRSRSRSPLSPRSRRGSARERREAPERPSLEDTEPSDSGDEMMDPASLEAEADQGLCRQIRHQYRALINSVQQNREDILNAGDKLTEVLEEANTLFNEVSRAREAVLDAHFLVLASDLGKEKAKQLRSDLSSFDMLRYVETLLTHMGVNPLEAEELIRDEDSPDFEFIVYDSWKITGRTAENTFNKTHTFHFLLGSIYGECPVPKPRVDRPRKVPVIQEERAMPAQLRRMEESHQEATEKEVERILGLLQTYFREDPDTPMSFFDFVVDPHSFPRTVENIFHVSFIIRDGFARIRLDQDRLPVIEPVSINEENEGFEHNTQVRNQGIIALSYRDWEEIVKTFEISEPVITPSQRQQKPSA
Target,log2 fold change (IRAK-1-4 Inhibitor I),log2 fold change (ibrutinib),log2 fold change [1],log2 fold change (ralimetinib),log2 fold change [2],log2 fold change [3],log2 fold change [4],log2 fold change (pinometostat),log2 fold change [5],log2 fold change [6],log2 fold change [7],log2 fold change [8],log2 fold change [9],log2 fold change [10],log2 fold change (Nexturastat A),log2 fold change (vemurafenib),log2 fold change [11],log2 fold change [12],log2 fold change (givinostat),log2 fold change (barasertib)
MRPS6 (UniProt P82932),-0.193,-0.007,-0.079,0.012,-0.158,-0.003,-0.009,-0.007,0.003,-0.139,0.081,-0.052,0.006,0.128,0.076,0.1,0.059,0.062,0.037,-0.017
MRPS24 (UniProt Q96EL2),-0.048,0.009,-0.071,-0.086,-0.094,-0.159,0.051,0.002,-0.031,-0.227,-0.01,-0.037,0.047,-0.003,0.095,-0.065,0.057,-0.016,-0.035,-0.024
MRPS18B (UniProt Q9Y676),-0.026,0.103,-0.096,-0.022,-0.025,-0.043,0.137,-0.005,0.056,-0.068,-0.036,-0.165,-0.08,0.009,0.031,-0.074,0,-0.081,0.075,-0.017
MPP1 (UniProt Q00013),-0.073,-0.047,-0.071,0.075,-0.087,-0.147,0.023,0.011,-0.023,0.029,0.117,-0.052,0.043,0.025,0.002,0.029,0.04,0.053,0.062,0.034
MSTO1 (UniProt Q9BUK6),0.012,0.009,-0.003,-0.028,-0.162,-0.105,-0.003,-0.002,-0.027,0.043,-0.032,-0.052,-0.02,0.024,-0.118,0.052,0.018,-0.012,0.011,0.037
NSMCE4A (UniProt Q9NXX6),0.077,-0.116,-0.059,0.051,0.003,0.252,0.008,0,-0.052,-0.124,0,0.022,-0.035,-0.053,0.037,0.088,-0.041,-0.016,-0.072,0.196
NAPG (UniProt Q99747),-0.071,-0.014,-0.067,-0.012,-0.069,-0.248,0.028,0.016,0,0.016,0.044,-0.115,0.077,0.006,0.004,0.067,0.155,0.045,0.123,0.107
NUP85 (UniProt Q9BW27),-0.011,-0.027,-0.058,-0.036,-0.013,-0.048,-0.026,-0.033,0.04,0.015,-0.02,0.025,0.102,-0.001,-0.041,0.01,0.019,-0.02,0.015,0.017
NDUFS8 (UniProt O00217),0.087,0.034,-0.02,-0.083,-0.099,-0.145,0.017,0.005,0.034,0.075,0.02,0,0.03,0.018,-0.136,0.02,-0.006,-0.092,-0.014,-0.004
NUP107 (UniProt P57740),-0.054,-0.152,-0.035,0.035,0.023,-0.005,0.089,0.165,0.062,-0.052,-0.035,0.085,0.117,0.012,0.17,0.1,0.219,-0.031,0.011,0.017
NACC1 (UniProt Q96RE7),-0.026,-0.048,-0.109,-0.017,-0.058,-0.352 (active),-0.014,-0.015,0.034,-0.193,-0.043,-0.012,0.048,0.164,-0.036,0.154,0.064,0.025,0.208,0.115
OGFR (UniProt Q9NZT2),-0.023,0.001,-0.235,-0.014,0.109,-0.028,-0.008,0.149,0.036,0.044,-0.023,0.018,-0.022,0.035,0.057,0.075,0.002,0.01,-0.02,0.125
NDUFA6 (UniProt P56556),-0.004,-0.031,-0.092,-0.046,-0.214,-0.05,-0.045,-0.083,-0.03,0.175,0.029,-0.082,0.1,0.125,-0.067,0.04,0.198,-0.064,0.047,0.035
MMS19 isoform 8 (UniProt Q96T76),-0.141,-0.029,-0.028,0.078,-0.082,-0.216,0.006,0.084,-0.018,0.011,-0.022,-0.029,0,0.067,0.051,0.047,0.1,0.061,-0.061,0.063
MT-ND4 (UniProt P03905),-0.005,-0.092,-0.236,-0.06,-0.094,-0.124,-0.054,-0.135,-0.065,0.056,-0.064,0.067,0.015,0.048,-0.155,0.004,0.016,0.014,0.058,0.156
NDUFA4 (UniProt O00483),0,-0.019,-0.024,-0.098,-0.029,-0.018,-0.009,-0.013,0.032,0.126,0.046,-0.069,-0.003,0.049,-0.033,0.002,0.018,-0.023,-0.099,0.044
